# Reference: PubChem BioAssay (NCATS)
# Inconclusive results are not listed. Values without a mark were called inactive. Activity calls are given as the source filed them. The call rests on the fitted dose curve; in most records, active means well fitted inhibition curve with a large enough effect; inconclusive means small, poorly fitted or top-dose-only effect; inactive means no such curve, though single readings can be large or run the other way.
# Molecular target: Retinaldehyde dehydrogenase 3 (Homo sapiens) (UniProt P47895)
# Experiment: qHTS for Inhibitors of the Aldehyde Dehydrogenase Family (ALDH1A3) Validation screen (AID 2061312); further: nearly all actives have a fitted effect of over 45% in size; further: potency means the concentration at half of the fitted maximal effect; on activity change, negative = inhibition: on the % scale 0 is the no-effect control and ±100 the full control effect
# Conditions: ALDH1A3 enzyme inhibition qHTS validation, fluorescence; series mostly up to 42.4 µM; activity change, negative = inhibition: at the top concentration
Structure (SMILES),"activity change, negative = inhibition",Potency
CCCCCN(C)CCC(O)(P(=O)(O)O)P(=O)(O)O,-6.97%,
COc1ccc2c(c1)c(CCN(C)C)cn2S(=O)(=O)c1ccccc1,0.554% [at 84.7 µM],
COc1ccc(CNC(=O)/C=C/c2ccc3[nH]cc(CCN(C)C)c3c2)cc1,9.01%,
CC(C)(C)c1cc(C=C(C#N)C#N)cc(C(C)(C)C)c1O,-3.9%,
COc1ccc2[nH]cc(CCN)c2c1,-4.44%,
NCc1cc(=O)[nH]o1,-1.02%,
COc1ccc2c(c1)C13CCCCC1C(C2)N(C)CC3 (stereo unspecified),9.55%,
NC(=O)CN1CCCC1=O,3.56%,
COc1ccc(C(CN(C)C)C2(O)CCCCC2)cc1 (stereo unspecified),-25.4%,
Cc1cc(C(=O)CN2CCCC2)c(C)n1-c1ccc(F)cc1,,inactive
O=C(O)CC[N+](=O)[O-],-4.17%,
CNCCc1c[nH]c2ccc(O)cc12,-19.9%,
CN1C2CCC1CC(OC(=O)c1cc(Cl)cc(Cl)c1)C2 (stereo unspecified),10.9%,
c1ccc(C2CC2)c(OCC2=NCCN2)c1,9.29%,
CN1C2CCC1CC(OC(c1ccccc1)c1ccccc1N)C2 (stereo unspecified),14.9%,
Oc1ccc2c3c1O[C@H]1c4oc5ccccc5c4C[C@@]4(O)C(C2)N(CC2CC2)CCC314 (stereo partly specified),4.97%,
CC(C)(C)NCC(O)c1ccccc1Cl (stereo unspecified),12.7%,

Structure (SMILES),"activity change, negative = inhibition",Potency
COC[C@H]1OC(=O)c2coc3c2[C@@]1(C)C1=C(C3=O)C2CCC(=O)[C@@]2(C)C[C@H]1OC(C)=O (stereo partly specified),,7.08 µM (active)
CCCCc1ccc(C(=O)O)nc1,-36.9%,
CCCC[N+]1(C)C2CC(OC(=O)[C@H](CO)c3ccccc3)CC1C1OC12 (stereo partly specified),-0.325%,
c1ccc2sc(C3(N4CCCCC4)CCCCC3)cc2c1,-21.4%,
CC1(C(=O)O)C2CCC(O2)C1(C)C(=O)O (stereo unspecified),16.2%,
COc1ccc(OC)c(C(O)C(C)N)c1 (stereo unspecified),-10.7%,
CCNC(=O)[C@H]1O[C@@H](n2cnc3c(N)ncnc32)[C@H](O)[C@@H]1O,4.59%,
CC(C)(C)c1o[nH]c(=O)c1CC(N)C(=O)O (stereo unspecified),-16.6%,
O=C1NCN(c2ccccc2)C12CCN(CC1COc3ccccc3O1)CC2 (stereo unspecified),14.8%,
CN[C@@H]1C[C@@H](c2ccc(Cl)c(Cl)c2)c2ccccc21,-10.3%,
CCCN(CCC)C1Cc2cc(OC)c(OC)cc2C1,6.63%,
C[C@@H]1O[C@@H](O[C@H]2C[C@@H](O)[C@]3(CO)[C@@H]4C(CC[C@]3(O)C2)[C@@]2(O)CC[C@H]([C@@H]3COC(=O)C3)[C@@]2(C)C[C@H]4O)[C@H](O)[C@H](O)[C@H]1O (stereo partly specified),3.73%,
CC(CCc1ccccc1)NC(C)C(O)c1ccc(O)cc1 (stereo unspecified),14%,
NC(CP(=O)(O)O)C(=O)O (stereo unspecified),-13.9%,
NC(=O)CN1CC(O)CC1=O (stereo unspecified),-1.29%,
O=C1CCCN1CC#CCN1CCCC1,4.05%,

# Molecular target: Retinal dehydrogenase 2 (Homo sapiens) (UniProt O94788)
# Experiment: qHTS for Inhibitors of the Aldehyde Dehydrogenase Family (ALDH1A2) Confirmation screens (AID 2061314); further: nearly all actives have a fitted effect of over 65% in size; on activity, negative = inhibition: on the % scale 0 is the no-effect control and ±100 the full control effect
# Conditions: ALDH1A2 enzyme inhibition qHTS confirmation; series mostly up to 45.9 µM; activity, negative = inhibition: at the top concentration
Structure (SMILES),"activity, negative = inhibition",outcome
COc1ccc2c(c1)c(CCN(C)C)cn2S(=O)(=O)c1ccccc1,-0.601%,
CO[C@@H]1[C@H](O)[C@@H](O[C@@H]2C[C@H]3CC[C@@H]4C(CC[C@]5(C)[C@@H](C6=CC(=O)OC6)CC[C@]45O)[C@@]3(C)[C@H](O)C2)O[C@H](C)[C@@H]1O (stereo partly specified),-16.1% [at 25.6 µM],
NC1CCc2cc(O)c(O)cc2C1 (stereo unspecified),-8.82%,
C[C@@]1(C(=O)O)CC[C@]2(C)CC[C@]3(C)C4=CC(=O)c5cc(O)c(O)cc5[C@]4(C)CC[C@@]3(C)[C@@H]2C1,1.31% [at 25.6 µM],
CCCN(CCC)[C@@H]1CCc2ccc3[nH]c(C#N)cc3c2C1,0.768%,
CCN1C[C@]2(COC(=O)c3ccccc3N3C(=O)C[C@H](C)C3=O)CC[C@H](OC)[C@@]34[C@@H]5C[C@H]6[C@H](OC)[C@@H]5[C@](O)(C[C@@H]6OC)[C@](O)([C@@H](OC)[C@H]23)[C@@H]14,1.9%,
O=S(=O)(c1ccccc1F)N1CCOc2c(N3CCNCC3)cccc21,,inactive

# Molecular target: Retinaldehyde dehydrogenase 3 (Homo sapiens) (UniProt P47895)
# Experiment: qHTS for Inhibitors of the Aldehyde Dehydrogenase Family (ALDH1A3) Primary screen (AID 2061315); further: potency means the concentration at half of the fitted maximal effect;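 on activity change, negative = inhibition: plate controls were DMSO vehicle for no effect and reference inhibitor for full effect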
# Conditions: ALDH inhibition qHTS; series mostly up to 56 µM; activity change, negative = inhibition: at the top concentration
Structure (SMILES),"activity change, negative = inhibition",Potency
COc1ccc2c(c1)c(CCN(C)C)cn2S(=O)(=O)c1ccccc1,-10%,
Cc1cc(C(=O)CN2CCCC2)c(C)n1-c1ccc(F)cc1,,inactive
CO[C@@H]1[C@H](O)[C@@H](O[C@@H]2C[C@H]3CC[C@@H]4C(CC[C@]5(C)[C@@H](C6=CC(=O)OC6)CC[C@]45O)[C@@]3(C)[C@H](O)C2)O[C@H](C)[C@@H]1O (stereo partly specified),-21.9% [at 28 µM],
C[C@@]1(C(=O)O)CC[C@]2(C)CC[C@]3(C)C4=CC(=O)c5cc(O)c(O)cc5[C@]4(C)CC[C@@]3(C)[C@@H]2C1,,4.47 µM (active)
CCCN(CCC)[C@@H]1CCc2ccc3[nH]c(C#N)cc3c2C1,-19.9%,
CCN1C[C@]2(COC(=O)c3ccccc3N3C(=O)C[C@H](C)C3=O)CC[C@H](OC)[C@@]34[C@@H]5C[C@H]6[C@H](OC)[C@@H]5[C@](O)(C[C@@H]6OC)[C@](O)([C@@H](OC)[C@H]23)[C@@H]14,2.67%,
O=S(=O)(c1ccccc1F)N1CCOc2c(N3CCNCC3)cccc21,-8.85%,

# Molecular target: Aldehyde dehydrogenase 1A1 (Homo sapiens) (UniProt P00352)
# Experiment: qHTS for Inhibitors of the Aldehyde Dehydrogenase Family (ALDH1A1) Confirmatory screens (AID 2061316); further: on the % scale 0 is the no-effect control and ±100 the full control effect; nearly all actives have a fitted effect of over 65% in size
# Conditions: ALDH inhibition qHTS; series mostly up to 47.3 µM; activity change, negative = inhibition: at the top concentration
row,Structure (SMILES),"activity change, negative = inhibition"
1,CO[C@@H]1[C@H](O)[C@@H](O[C@@H]2C[C@H]3CC[C@@H]4C(CC[C@]5(C)[C@@H](C6=CC(=O)OC6)CC[C@]45O)[C@@]3(C)[C@H](O)C2)O[C@H](C)[C@@H]1O (stereo partly specified),-15.8% [at 25.5 µM]
2,C[C@@]1(C(=O)O)CC[C@]2(C)CC[C@]3(C)C4=CC(=O)c5cc(O)c(O)cc5[C@]4(C)CC[C@@]3(C)[C@@H]2C1,-7.04% [at 25.5 µM]
3,CCN1C[C@]2(COC(=O)c3ccccc3N3C(=O)C[C@H](C)C3=O)CC[C@H](OC)[C@@]34[C@@H]5C[C@H]6[C@H](OC)[C@@H]5[C@](O)(C[C@@H]6OC)[C@](O)([C@@H](OC)[C@H]23)[C@@H]14,-18.8%
4,O=S(=O)(c1ccccc1F)N1CCOc2c(N3CCNCC3)cccc21,-14.7%
